This is a sample that favours compounds with a hit; in the whole collection about 11% have one here.
ALDH1A1 inh: inhibitors of human aldehyde dehydrogenase 1A1; Purified ALDH1A1, NADH fluorescence, propionaldehyde substrate; Potency, µM (top dose mostly 75.3 µM), actives largely listed as inhibitors; 7.3% of 220,000 active; active = well fitted inhibition curve with a large enough effect, not every such curve was filed as active; inconclusive = small, poorly fitted or top-dose-only effect, or another doubt; inactive = no such curve, though single readings can be large or run the other way
HPGD inh: inhibitors of human 15-hydroxyprostaglandin dehydrogenase (HPGD); 4.3% of 150,000 active; Potency, µM, hits mostly inhibitors; AID 894; purified HPGD, NADH fluorescence kinetic, PGE2 substrate; P15428; active = well fitted inhibition curve with a large enough effect, not every such curve was filed as active; inconclusive = small, poorly fitted or top-dose-only effect, or another doubt; inactive = no such curve, though single readings can be large or run the other way
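20 nM HPGD preincubated 15 min at room temperature with compound in 50 mM Tris-HCl pH 8, 0.01% Tween 20. Started with 1 mM NAD+ and 30 uM prostaglandin E2; NADH fluorescence (360/450 nm) read 5 times over 30-s intervals, last minus first.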
IMPase inh: cell-permeable inhibitors of inositol monophosphatase (IMPase) | CHO-M1 cells, IP1 accumulation, HTRF TR-FRET ratio | inhibition (IP1 accumulation), % at 46.1 µM | 120,000 tested, under 10 active; active = well fitted curve in the direction sought with a large enough effect in the signal ratio, not every such curve was filed as active; inconclusive = small, poorly fitted or top-dose-only effect, or a change in a side signal; inactive = no such curve, though single readings can be large or run the other way; the % refers to the signal ratio;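 also: cells stimulated with carbachol in lithium chloride buffer; higher means more IMPase inhibition seen as more IP1 and lower FRET ratio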
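Measured: the HTRF emission ratio (665/620 nm) plus the 620 nm donor channel, each fitted to the Hill equation to give AC50. Cells were CHO-M1 given compounds up to 46 uM and a 30 min carbachol stimulation at 37C.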
PNC inhibitor: blocks assembly of the perinucleolar compartment; PC3M PTB-GFP, PNC prevalence imaging, 16 h; active compounds read low; activity change (PNC), negative = inhibition, % at 10 µM; 3.1% of 140,000 active; AID 2417;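 active = readout at or below -70, meaning at least 70% loss of cells showing the perinucleolar compartment, a nuclear body marking cancer cells; inconclusive = readout between -30 and a set limit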
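Compounds are pinned in duplicate onto adhered PC3M cells stably expressing GFP-tagged PTB and incubated 16 h at 37 C. Cells are then fixed, nuclei stained with Hoechst, and PNC-positive cells counted.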
12-hLO inh: blocks human 12-lipoxygenase activity; Potency, µM (doses to about 57.1 µM), hits mostly inhibitors; 0.12% of 150,000 active; purified 12-hLO, xylenol orange hydroperoxide absorbance; P18054; also: nearly all actives have a fitted effect of over 55% in size
Target sequence (P18054 whole entry, looked up): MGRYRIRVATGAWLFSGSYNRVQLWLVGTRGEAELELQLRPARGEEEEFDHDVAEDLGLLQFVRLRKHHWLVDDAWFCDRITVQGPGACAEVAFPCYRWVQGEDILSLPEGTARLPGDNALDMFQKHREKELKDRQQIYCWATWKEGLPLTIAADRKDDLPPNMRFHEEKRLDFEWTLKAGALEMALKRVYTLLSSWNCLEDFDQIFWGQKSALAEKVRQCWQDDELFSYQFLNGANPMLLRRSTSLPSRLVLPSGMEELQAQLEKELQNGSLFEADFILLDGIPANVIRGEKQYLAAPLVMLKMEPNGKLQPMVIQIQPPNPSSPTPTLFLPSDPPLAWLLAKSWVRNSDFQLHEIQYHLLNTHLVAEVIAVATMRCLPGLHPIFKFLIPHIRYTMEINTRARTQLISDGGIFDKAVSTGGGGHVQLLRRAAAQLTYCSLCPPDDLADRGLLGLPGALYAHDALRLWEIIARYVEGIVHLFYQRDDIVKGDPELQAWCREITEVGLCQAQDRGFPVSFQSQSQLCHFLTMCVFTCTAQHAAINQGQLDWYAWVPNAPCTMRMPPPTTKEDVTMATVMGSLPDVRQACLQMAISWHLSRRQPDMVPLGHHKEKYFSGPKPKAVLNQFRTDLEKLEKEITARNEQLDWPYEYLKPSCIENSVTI
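Hydroperoxide formation by human 12-lipoxygenase from 40 uM arachidonic acid was followed colorimetrically via ferric-xylenol orange complex, using the 573/405 nm absorbance ratio. Enzyme concentration was 150 nM, with 30 min reaction at room temperature.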
IMPase Li inh: membrane-permeable IMPase blocker, potentiated with lithium; CHO-M1 cells, IP1 TR-FRET (IP-One), carbachol + lithium; Potency, µM (titrated, usually from 59.4 µM), usual class: inhibitors; 0.35% of 210,000 active;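 also: IP1 builds up when IMPase is blocked and the TR-FRET signal falls; nearly all actives have a fitted effect of over 50% in size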
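Steps: plate 2000 CHO-M1 cells per well and culture 16–30 h; add compound and lithium; incubate 30 min, 37C; add d2-IP1 tracer and Eu cryptate anti-IP1 antibody in lysis buffer; read after 10 min at room temperature.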
Of the large screens only hits and unclear results are named; the others gave an inactive call; ! = not confirmed by another sample. Unless noted, calls follow the shape of the dose curve; as a rule, active = well fitted curve in the direction sought with a large enough effect; inconclusive = small, poorly fitted or top-dose-only effect, or another doubt; inactive = no such curve, though single readings can be large; an effect the other way counts as inactive or inconclusive.

O=C(CC(NC(=O)c1ccccc1Cl)c1ccccc1)NCCc1ccc(Cl)cc1 (centres undefined)	PNC inhibitor -108.0
O=C1ON=C(c2ccc(Cl)cc2)/C1=C/c1ccc(O)cc1	ALDH1A1 inh 13µM (no result: HPGD inh, IMPase inh, PNC inhibitor, 12-hLO inh)
CCCc1ccc(OCC(=O)Nc2sc3c(c2C(=O)OC)CCCCC3)cc1	none (no result: ALDH1A1 inh, HPGD inh, PNC inhibitor, 12-hLO inh, IMPase Li inh)
COc1ccc(NC(=O)CSC2=Nc3ccccc3C3=NC(CCC(=O)NC4CCCCC4)C(=O)N23)cc1Cl (centres undefined)	none (no result: ALDH1A1 inh, HPGD inh, PNC inhibitor, 12-hLO inh, IMPase Li inh)
O=Nc1ccc2oc(=O)ccc2c1	ALDH1A1 inh 0.13µM, HPGD inh 16µM (no result: PNC inhibitor)
CCC(=O)c1ccc(OCc2ccc(C(=O)c3ccccc3)cc2)cc1	ALDH1A1 inh inconclusive (no result: HPGD inh, IMPase inh, PNC inhibitor, 12-hLO inh)
COc1cc(CC(=O)O)ccc1O	ALDH1A1 inh 25µM! (no result: PNC inhibitor)
Cc1cc(C(=O)N2CCCCCC2)cs1	HPGD inh 0.45µM, PNC inhibitor -124
Cc1ccc(CNC(=O)CCS(=O)(=O)c2cc(Br)cc3c2N(C(=O)C2CC2)CC3)o1	ALDH1A1 inh 10µM, HPGD inh inconclusive, PNC inhibitor inconclusive
CNC(=S)N/N=C1\CC(c2ccccc2)Oc2ccccc21 (centres undefined)	none (no result: HPGD inh, IMPase inh, PNC inhibitor, 12-hLO inh)
COC(=O)[C@@]1(Cc2ccc(OC)cc2)[C@H]2c3cc(C(=O)N(C)C)n(Cc4cc(F)c(F)c(F)c4)c3C[C@H]2CN1C(=O)c1ccccc1	none (no result: IMPase inh, PNC inhibitor)
COC(=O)c1cc(=O)n(CCc2ccc(OC)cc2)c(=Nc2ccc(F)c(Cl)c2)s1	none
CCNc1ccc(C(=O)NN=C2CCCC2)cc1[N+](=O)[O-]	ALDH1A1 inh 2.24µM (no result: HPGD inh, IMPase inh, PNC inhibitor, 12-hLO inh)
CNc1ncncc1-c1ccccc1CN(C)C	ALDH1A1 inh inconclusive (no result: HPGD inh, IMPase inh, PNC inhibitor, 12-hLO inh)
C[C@H](N[C@@H](C)COc1ccccc1)[C@H](O)c1ccc(O)cc1	none (no result: PNC inhibitor)
N#Cc1ccc(NC(=O)COC(=O)CNC(=O)C2CCCCC2)cc1	PNC inhibitor -105
Cc1ccc(S(=O)(=O)Nc2ccccc2C(=O)c2ccc(C)c(C)c2)cc1	ALDH1A1 inh inconclusive, HPGD inh inconclusive (no result: IMPase inh, PNC inhibitor)
Cc1ccc(NC(=O)c2cc(S(=O)(=O)N3CCOCC3)c(Cl)cc2Cl)cc1	none (no result: ALDH1A1 inh, HPGD inh, PNC inhibitor, 12-hLO inh, IMPase Li inh)
O=C1c2cc(Br)ccc2O[C@@H](c2ccc3c(c2)OCO3)[C@@H]1O	none (no result: IMPase inh, PNC inhibitor, 12-hLO inh)
Cn1cc(-c2nc3cnc(N4CCNCC4)nc3n(C)c2=O)c2ccccc21	none (no result: HPGD inh, IMPase inh, PNC inhibitor, 12-hLO inh)
CN(C)c1ncc2nc(-c3ccc(Cl)cc3)c(=O)n(C[C@H]3CCCO3)c2n1	ALDH1A1 inh inconclusive (no result: HPGD inh, IMPase inh, PNC inhibitor, 12-hLO inh)
Cc1cccc(NC(=S)NC(=O)CCc2ccccc2)c1C	ALDH1A1 inh 13µM, 12-hLO inh inconclusive
C[C@@H](CC(=O)O)[C@@H](N)C(=O)O	none (no result: PNC inhibitor)
CC(C)Sc1nc(-c2ccccc2)cc(=O)[nH]1	ALDH1A1 inh 20µM
CCOC(=O)c1c(NC(=O)COc2cccc3c2CCN(C)C3=O)sc2c1CCC2	ALDH1A1 inh 20µM, HPGD inh inconclusive, PNC inhibitor inconclusive (no result: IMPase inh)
COc1ccc(CCNC(=O)c2cc3ccccn3n2)c(OC)c1OC	ALDH1A1 inh 22.4µM, HPGD inh inconclusive
O=C(NCc1cccs1)C1CCC(CNS(=O)(=O)c2cccc3nsnc23)CC1 (centres undefined)	ALDH1A1 inh 22µM, PNC inhibitor inconclusive
CCCCN(CC)C(=O)CSc1cc(=O)n(C)c2ccccc12	ALDH1A1 inh inconclusive, HPGD inh 7.1µM
Cc1ccc2cc(CN(Cc3nnnn3Cc3ccco3)CC3CCCO3)c(=O)[nH]c2c1C (centres undefined)	ALDH1A1 inh 1.78µM, PNC inhibitor inconclusive
COc1cc2nc(=S)n3[nH]c(CCn4nc(C)cc4C)nc3c2cc1OC	ALDH1A1 inh inconclusive, HPGD inh inconclusive, IMPase inh inconclusive, IMPase Li inh 10µM
CC(C)COc1ccccc1C1CC(=O)Nc2cc3c(cc21)OCO3 (centres undefined)	none (no result: ALDH1A1 inh, HPGD inh, PNC inhibitor, 12-hLO inh, IMPase Li inh)
CCn1c(=O)c(=O)n(CC)c2cc(N3CCCCC3)c(NC(=O)c3cccc(OC)c3)cc21	none (no result: ALDH1A1 inh, HPGD inh, PNC inhibitor, 12-hLO inh, IMPase Li inh)
CCCCN1C(=O)N(C)C2C1N(C)C(=O)N2CCCC (centres undefined)	PNC inhibitor -100.0
CN(CCc1ccc(Cl)c(Cl)c1)CC(O)COc1ccc(NS(C)(=O)=O)cc1 (centres undefined)	none (no result: HPGD inh, IMPase inh, PNC inhibitor, 12-hLO inh)
Cc1ccc(/C=C2/C(=O)ON=C2c2ccccc2)o1	none (no result: HPGD inh, IMPase inh, PNC inhibitor, 12-hLO inh, IMPase Li inh)
O=C(O)CSc1cc(C(=O)c2cc(F)ccc2O)cn2c(=O)c3c(-c4ccccc4)csc3nc12	ALDH1A1 inh 7.9µM (no result: HPGD inh, IMPase inh, PNC inhibitor, 12-hLO inh, IMPase Li inh)
CCOc1ccc(NC2=NCC(=O)N2Cc2cccs2)cc1	ALDH1A1 inh inconclusive, PNC inhibitor -105
COc1ccc(NC(=O)c2cc3ccccn3n2)cc1	PNC inhibitor inconclusive
